Assay outcomes: PubChem, National Center for Advancing Translational Sciences (NCATS)
D2 antag: HTS Assay for Allosteric Antagonists of the Human D2 Dopamine Receptor: Primary Screen for Antagonists; D(2) dopamine receptor (Homo sapiens), P14416; HEK293 TREx D2 cells, calcium flux, dopamine EC80; hit rate 2% among 340,000; AID 485344, 2010; inhibition, % at 10 µM; in the data active = inhibition above about 30%; inactive = below that, where a call was filed; also: 0% is about no effect
Target sequence (P14416 whole entry, looked up): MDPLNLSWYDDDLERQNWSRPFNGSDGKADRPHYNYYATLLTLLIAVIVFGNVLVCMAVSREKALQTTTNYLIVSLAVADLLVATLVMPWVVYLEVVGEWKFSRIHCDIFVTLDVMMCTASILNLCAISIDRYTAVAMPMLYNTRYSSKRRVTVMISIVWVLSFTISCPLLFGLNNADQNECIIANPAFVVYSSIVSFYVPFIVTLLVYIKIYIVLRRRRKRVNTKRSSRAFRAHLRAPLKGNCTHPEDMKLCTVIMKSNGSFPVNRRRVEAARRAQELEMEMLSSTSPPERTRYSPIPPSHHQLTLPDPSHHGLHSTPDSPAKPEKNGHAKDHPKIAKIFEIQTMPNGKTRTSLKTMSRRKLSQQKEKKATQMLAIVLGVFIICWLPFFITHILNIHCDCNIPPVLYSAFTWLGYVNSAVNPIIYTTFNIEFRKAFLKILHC
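Dopamine at EC80 is the agonist stimulus; test compounds precede it by 180 s. Calcium flux read kinetically in a force-coupled, inducible HEK293 T-REx D2 cell line.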
D2 PAM-1: HTS Assay for Positive Allosteric Modulators of the Human D2 Dopamine Receptor: Primary Screen for Potentiators. D(2) dopamine receptor (Homo sapiens), P14416. HEK293 T-REx D2, calcium flux, EC20 dopamine potentiation. potentiation, % at 10 µM. hit rate 0.34% among 340,000. AID 485347, 2010;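 active = potentiation over 3 SD above the plate norm, cut at about 30% in these data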; also: 0% is about no effect
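Potentiation of an EC20 dopamine calcium response measured kinetically over 180 s, after a preceding 180 s compound-only read flagging agonists. Cells: inducible Hek293 Trex D2 line, 4000/well, cultured overnight at 30 C before dye loading.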
D2 ag-1: Beta-Arrestin HTS for Positive Allosteric Modulators of the Human D2 Dopamine Receptor: Agonists; activation, % (concentration not given with the values); DiscoveRx PathHunter D2 beta-arrestin, luminescence, 90 min; 100% = 57 uM dopamine signal; D(2) dopamine receptor (Homo sapiens), P14416; hit rate 0.084% among 360,000; in the data active = activation above about 40%; inconclusive = between about 15% and that limit
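DiscoveRx PathHunter D2 beta-arrestin cells (2,100/well) attached overnight, then compound-stimulated 90 min at 37 C in HBSS/10 mM HEPES/0.1% Tween-20 buffer; beta-galactosidase complementation read by luminescence after 1 h at ambient temperature. Dopamine 57 uM final (EC100) as control.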
D2 PAM-2: Beta-Arrestin HTS for Positive Allosteric Modulators of the Human D2 Dopamine Receptor: Potentiators; potentiation, % (no concentration beside the values); DiscoveRx D2 beta-arrestin cells, luminescence, 90 min; 100% = 57 uM dopamine signal; hit rate 0.23% among 360,000; D(2) dopamine receptor (Homo sapiens), P14416; in the data active = potentiation above about 50%; inconclusive = mostly about 30% to 49%
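PathHunter D2 cells, attached overnight at 37 deg C, received compound in DMSO plus dopamine at EC20 (50 nM final) for 90 min at 37 deg C. Beta-arrestin recruitment was read as luminescence after 1 h with detection reagent at ambient temperature.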
D2 ag-2: HTS Assay for Allosteric Agonists of the Human D2 Dopamine Receptor: Primary Screen for Agonists; HEK293 T-REx D2 cells, calcium flux agonist mode; activation, % at 2 µM; hit rate 0.53% among 340,000; AID 485358, 2010;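 active = activation over 3 SD above normal in the single-dose calcium agonist read, cut at about 30% in these data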; also: 0% is about no effect
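HEK293 Trex D2 cells, tetracycline-induced, o/n 30 C 5% CO2; no-wash Ca dye, RT 30–90 min; 10-cycle baseline, 23 nl cpd added, kinetic Ca read 180 s; agonist hits = positive Ca response.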
* = called active by the depositor; ? = inconclusive; nt = not tested or not shown; ! = not confirmed by another sample. This is a sample that favours compounds with a hit; in the whole collection about 2.4% have one here.

SMILES	D2 antag	D2 PAM-1	D2 ag-1	D2 PAM-2	D2 ag-2
Clc1ccc(Cl)c(OCCCCN2CCCCC2)c1	86*	-31	-3	-15	-2
CCOc1ccc(OCC)c(NC(=O)Nc2ccc3c(c2)N(C)C(=O)CS3)c1	64*	-20	5	-1	-1
CCCCN1C(=O)C2C(C(=O)Nc3cccc(OC)c3)C3C=CC2(O3)C1C(=O)NC1CCCCC1C (configuration not stated)	36*	3	0	-14	0
CCC(=O)N1CCc2cc(Br)cc(S(=O)(=O)N3CCCC(C(=O)Nc4ccc(C)c(F)c4)C3)c21 (configuration not stated)	nt	18	nt	nt	0
Cc1cccc(NC(=S)N(CCCN2CCOCC2)C(C)c2cc3ccccc3o2)c1 (configuration not stated)	35*	-10	-7	-17	0
Cc1nc2ccccc2n2c(O)c(CC(=O)O)cc12	2	-7	14	79*	2
CC1=CC(C)(C)Nc2ccc(OC(=O)CN3C(=O)c4ccccc4C3=O)cc21	1	5	15	113*	-2
CCn1cc2nc(SCC(=O)Nc3cccc(Cl)c3C)n(Cc3ccc(Cl)cc3)c(=O)c2n1	nt	-6	nt	nt	1
Cc1cccc(C)c1NC(=O)C(c1cccs1)N(Cc1ccco1)C(=O)Cn1nnc2ccccc21 (configuration not stated)	5	35*	-11	13	0
CCN(C(=O)C1CCN(S(=O)(=O)c2c(C)noc2/C=C/c2ccc(C)cc2)CC1)c1cccc(C)c1	nt	-1	nt	nt	1
CCOc1ccccc1CN1CCc2nc(N3CCN(C)CC3)ncc2C1	nt	5	nt	nt	-2
Cc1cccc2cc(CN(CC3CCCO3)C(=O)NC3CCCCC3)c(=O)[nH]c12 (configuration not stated)	-4	-9	-2	-10	1
CC(=O)OCCn1c([N+](=O)[O-])cnc1C=[N+]([O-])C1CCCCC1	nt	nt	-1	-8	nt
COc1ccc(F)cc1C(=O)C1CCCN(Cc2cnc(N3CCCC3)s2)C1 (configuration not stated)	66*	-24	-2	-7	-1
O=C(c1cccc(S(=O)(=O)N2CCCCC2)c1)N1CCOCC1	10	-1	-3	-13	0
O=c1c(CN2CCN(Cc3ccccc3F)C(CCO)C2)coc2ccccc12 (configuration not stated)	-19	1	3	-11	9
NC(=O)NN=C1CCC(OCc2ccccc2)CC1CC(=O)O (configuration not stated)	nt	nt	-2	-3	nt
COc1ccc(NC(=O)c2sc3nc4c(c(-c5ccc(OC)cc5)c3c2N)C(=O)CC(C)(C)C4)cc1	nt	0	nt	nt	-2
O=C(c1cccc(Br)c1)N1CCN(C(=O)c2cccc(Br)c2)CC1	5	35*	0	-6	0
CCS(=O)(=O)c1ccc2oc(Nc3ccc(OC)cc3)nc2c1	34*	-3	-4	4	-1
COc1ccc(Cl)cc1C(=O)O/N=C(\N)c1ccccn1	27	-2	?	63*!	0
Cc1ccc2nc(N3CCN(c4cccc(Cl)c4)CC3)c(-n3nc(C)cc3C)nc2c1	nt	-6	nt	nt	1
O=[N+]([O-])c1cc(-n2cnnn2)ccc1N1CCC(Cc2ccccc2)CC1	32*	-12	2	9	0
N/C(Cc1ccc([N+](=O)[O-])cc1)=N\OC(=O)c1ccco1	nt	nt	53*	21	nt
CCC1(NC(C)=O)CC2CC1CC2NC(C)=O (configuration not stated)	38*	-19	-4	-1	0
SMILES	D2 antag	D2 PAM-1	D2 ag-1	D2 PAM-2	D2 ag-2
COCCn1c(N)c(C#N)c2nc3ccccc3nc21	36*	-5	1	-4	1
CCN(CC)c1ccc2cc(C(N)=O)c(=O)oc2c1	11	8	-11	6	-5
COC(=O)c1c(NC(=O)C(=O)NCC2CCCO2)sc2c1CC(C)(C)OC2 (configuration not stated)	36*	-13	-1	-27	0
COc1ccccc1NC(=O)CSc1nnc(NC(=O)NC2CCCCC2)s1	nt	-6	nt	nt	0
N/C(Cn1cncn1)=N\OC(=O)c1ccc(Cl)cc1Cl	-12	1	6	24	-2
Cc1ccc(CNC(=O)CCC(=O)n2ncc3cc(C)ccc32)cc1	47*	2	-5	-2	0
Cc1ccc(S(=O)(=O)N(CC(=O)N2CCCCC2)c2cccc(C)c2)cc1	32*	-9	-1	-6	0
CN(C(=S)Nc1ccc(Oc2ccccc2)cc1)c1ccc(O)cc1	-8	10	?	82*	-1
CCN(CC)C(=O)C1=C(C)N(CCCOC)C(=O)C(CC(=O)NCCN2CCOCC2)C1 (configuration not stated)	nt	nt	-7	-1	nt
Cc1nnsc1C(=O)Nc1ccc(S(=O)(=O)N2CCCCC2)cc1	4	-2	4	-10	1
CN(C(=O)CSc1nnc(-c2ccccc2)n1C)C1CCS(=O)(=O)C1 (configuration not stated)	9	4	-2	0	-1
Cc1ccc(-c2nc3ncccc3o2)cc1NC(=O)c1ccccc1Br	nt	-3	nt	nt	0
Cc1ccc2nc(CSc3nnc(NC(=O)C(C)C)s3)cc(=O)n2c1	nt	9	nt	nt	0
Cn1c(N)c(C(=O)NCc2ccccc2Cl)sc1=S	53*	-6	0	-9	-1
O=C(O)CCn1c(SCc2ccccc2)nc2ccccc21	-1	-5	-1	-12	0
CC(NC(=O)c1cccc(S(=O)(=O)N2CCN(Cc3ccccc3)CC2)c1)c1ccc(Cl)cc1 (configuration not stated)	36*	-4	-1	-8	1
COc1ccc(-c2nc3ccccc3s2)cc1NC(=O)COc1cccc(C)c1	nt	-12	nt	nt	0
O=C(NCCCNCCCNC(=O)c1ccccn1)c1ccccn1	74*	4	-1	-25	0
Cc1ccc(NC(=O)CSc2nc3ccccc3c3nc(CCc4c(C)n[nH]c4C)nn23)c(C)c1	nt	-19	nt	nt	0
CC(C)C(=O)NC(=S)Nc1ccc(S(=O)(=O)Nc2nccs2)cc1	39*	-5	1	-4	1
CCc1ccccc1NC(=S)NC1CC2CCC(C1)N2Cc1ccco1 (configuration not stated)	7	-11	0	-24	-1
Cc1cc2oc(C(=O)Nc3ccc(S(=O)(=O)Nc4nccs4)cc3)cc(=O)c2cc1Cl	34*	-4	-2	-3	0
CC(C)CC(=O)n1sc(NC(=O)c2ccccc2)nc1=O	-2	-4	-3	-21	0
